Among the data in PubChem BioAssay (NCI) are growth values, retold here.

The panel holds about 83,000 compounds, 20% with a hit somewhere; the sample as a whole holds those more often.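 Interpretation: 100, growth as untreated; towards 0, rising growth inhibition; 0, no net growth; 0 to -100, cell death. Compounds scoring below 10 were considered active.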 A number with no mark means an inactive call. Calls of active or inactive are those of the source.

Test systems include 786-0 renal; MALME-3M melanoma; MDA-MB-231 breast; SF-268 CNS; SF-295 CNS; UACC-257 melanoma; U251 CNS; PC-3 prostate; UACC-62 melanoma; SK-MEL-2 melanoma; SN12C renal; UO-31 renal; TK-10 renal; ACHN renal; A498 renal; OVCAR-5 ovarian; OVCAR-3 ovarian; HS 578T breast; NCI/ADR-RES ovarian; BT-549 breast.
What all share (experiment): NCI-60 one-dose screen, 48 h (100 = growth as untreated, 0 = no growth, -100 = all killed)
Common to all, as to details: 10 µM

For the molecule `O=C(Nc1ccc(OCc2ccc(Cl)cc2)cc1)Nc1ccc(Cl)c(C(F)(F)F)c1`, the growth with 786-0 renal was 17.2%; in the assay on MALME-3M melanoma, -16.6% (active); in the assay with MDA-MB-231 breast, 13.4%; in the assay with SF-268 CNS it was 43.3%; in the assay with SF-295 CNS, -12.8% (active); with UACC-257 melanoma, -6.05% (active). Moreover, the growth is 6.47% (active) in the assay on U251 CNS; -7.44% (active) in the assay with PC-3 prostate; 16.8% in the assay with UACC-62 melanoma; -30% (active) in the assay on SK-MEL-2 melanoma; 18.2% with SN12C renal; 6.65% (active) with UO-31 renal. Besides, the growth with TK-10 renal is 18.5%; in the assay on ACHN renal, 11.2%; in the assay on A498 renal, -12.4% (active); in the assay on OVCAR-5 ovarian it was 53.3%; in the assay with OVCAR-3 ovarian, 29.3%; in the assay with HS 578T breast, 22.1%. Besides, the growth is 1.08% (active) in the assay on NCI/ADR-RES ovarian and -17% (active) with BT-549 breast.
With `O=C(Nc1ccc(OCc2ccc(F)cc2)cc1)Nc1ccc(Cl)c(C(F)(F)F)c1`, the growth is 13.5% in the assay with 786-0 renal; -10.2% (active) in the assay with MALME-3M melanoma; 6.32% (active) with MDA-MB-231 breast; 39% in the assay on SF-268 CNS; -30.4% (active) in the assay with SF-295 CNS; -1.33% (active) in the assay on UACC-257 melanoma. The growth in the assay with U251 CNS is 10.3%; in the assay with PC-3 prostate it was -1.21% (active); in the assay on UACC-62 melanoma, 6.53% (active); in the assay on SK-MEL-2 melanoma, -34.7% (active); in the assay on SN12C renal it was 21.9%; in the assay with UO-31 renal, 7.5% (active). For the same molecule, the growth in the assay on TK-10 renal is 20.2%; in the assay with ACHN renal, 14.6%; in the assay on A498 renal it was -9.28% (active); in the assay with OVCAR-5 ovarian, 31.9%; in the assay on OVCAR-3 ovarian it was 34.5%; with HS 578T breast it was 24%. Besides, the growth in the assay with NCI/ADR-RES ovarian was 4.62% (active); in the assay on BT-549 breast, -15.9% (active).
In the case of `O=C(CSc1nc2ccccc2c(=O)n1-c1ccc(Cl)cc1)Nc1ccc(-c2nc3ccccc3[nH]2)cc1`, the growth with 786-0 renal is -76.9% (active); in the assay on MALME-3M melanoma, -78.1% (active); in the assay on MDA-MB-231 breast, -14.8% (active); in the assay with SF-268 CNS it was -33.3% (active); with SF-295 CNS, -7.28% (active); in the assay on UACC-257 melanoma, 13.3%. The growth in the assay on U251 CNS was -61.4% (active); with PC-3 prostate, -54.2% (active); with UACC-62 melanoma it was -12.1% (active); with SK-MEL-2 melanoma, 82.1%; in the assay on SN12C renal it was -37.2% (active); in the assay on UO-31 renal, -39.1% (active). For the same molecule, the growth in the assay with TK-10 renal was -31.9% (active); in the assay with ACHN renal it was 3.26% (active); with A498 renal, 109%; in the assay on OVCAR-5 ovarian, 67.8%; with OVCAR-3 ovarian it was -35.5% (active); in the assay with HS 578T breast it was -27.4% (active). Moreover, the values for the growth in the assay with NCI/ADR-RES ovarian and in the assay with BT-549 breast were -3.44% (active) and 35.6%, respectively.
